Measured values reported in PubChem BioAssay AID1117358 (Southern Research Institute, 2015).
The whole screen tested about 2,300 compounds, of which about 160 (7%) were called active. No rule for the calls is given here. Not all results are given here. Potency and affinity values are given separately.

Assay: viability loss in Vero cells – cytotoxicity control for Vif-APOBEC3G degradation inhibitor project, dose response (AID 1117358)
Details: CellTiter-Glo ATP luminescence, 72 h; series mostly up to 40 µM; viability: at the top concentration

| Structure (SMILES) | viability |
| --- | --- |
| CC(C(=O)N1CCOCC1)(c1ccccc1)c1ccccc1 | 99.1% (inactive) |
| COc1ccc(C(C)(C)C)cc1NC(=O)C1C2C=CC(C2)C1C(=O)O (stereo not drawn) | 95.7% (inactive) |
| CC1CCCC(NC(=O)Cn2cc3c(n2)CCCCC3)C1C (stereo not drawn) | 97.6% (inactive) |
| CCOC(=O)N1CCN(CC(=O)c2ccc3c(c2)CCN3C(C)=O)CC1 | 103% (inactive) |
| CCOc1ccc2[nH]c(=O)c(CN(Cc3nnnn3Cc3ccco3)C3CCCCC3)cc2c1 | 94.2% (inactive) |
| CCOC(=O)c1ccc(NC(=O)CSCc2ccco2)cc1 | 105% (inactive) |
| Cc1cc(C)n(CC(O)CN2c3ccccc3Sc3ccccc32)n1 (stereo not drawn) | 92.5% (inactive) |
| COC(=O)COc1ccc(S(=O)(=O)NCc2ccco2)cc1Cl | 95.7% (inactive) |
| CCOc1cc(Cl)c(S(=O)(=O)NCc2ccccn2)cc1Cl | 90.8% (inactive) |
| O=C(Cn1ncc2c(=O)oc3ccccc3c21)N1CCCc2ccccc21 | 94.4% (inactive) |
| CCC(C)NS(=O)(=O)c1ccc(S(=O)(=O)N(CC(=O)Nc2ccccc2)CC2CCCO2)cc1 (stereo not drawn) | 97.2% (inactive) |
| Cc1cccc(C)c1NC(=O)COC(=O)c1cc(-c2cccnc2)nc2ccccc12 | 80.7% (inactive) |
| CCOC(=O)CC1Sc2ccccc2NC1=O (stereo not drawn) | 86.3% (inactive) |
| COc1cc(O)oc1C=Nc1ccccc1 | 93.3% (inactive) |
| Cc1ccc(S(=O)(=O)N=Nc2c(O)[nH]c3ccccc23)cc1 | 99.4% (inactive) |
| CCOC(=O)C1=C(CSc2nc(C)ccc2C#N)OC(N)=C(C#N)C1c1cccc(OC)c1OC (stereo not drawn) | 95.5% (inactive) |
| Cc1nc(NC(=O)CN2CCOCC2)sc1-c1ccccc1 | 91.9% (inactive) |
| O=C(O)CC(C(=O)O)N1C(=O)/C(=C/c2ccc(-c3nc4ccccc4s3)o2)SC1=S (stereo not drawn) | 97.1% (inactive) |
| O=C1CC(c2ccco2)CC(O)=C1C=Nc1ccc(Br)cc1 (stereo not drawn) | 95.1% (inactive) |
| COc1ccc(OCC(=O)O/N=C(\N)Cc2ccc(Cl)cc2)cc1 | 91.2% (inactive) |
| CCC(=O)Nc1nc2ccc(NC(C)=O)cc2s1 | 90.9% (inactive) |
| CCOC(=O)N1CCC(NC(=O)c2cc3c(C)nc4ccccc4c3o2)CC1 | 102% (inactive) |
| CCOC(=O)C1CCN(C(=O)c2ccc(OC)cc2OC)CC1 | 106% (inactive) |

| Structure (SMILES) | viability |
| --- | --- |
| COc1ccc(NC(=O)Nc2cccs2)cc1OC | 108% (inactive) |
| CCOC(=O)Nc1nnc(-c2ccccc2OC)s1 | 90.3% (inactive) |
| C=CCOC(=O)CN1C(=O)c2ccccc2C1=O | 99.6% (inactive) |
| COc1ccc(OC)c(NC(=O)CSc2nnc(CCCO)n2-c2ccccc2)c1 | 96.8% (inactive) |
| CCn1c(SCC(=O)n2c(C)c(C)c3ccccc32)nnc1-c1ccco1 | 91.6% (inactive) |
| CCOc1ccccc1CNC(=O)Cn1c(=O)oc2ccccc21 | 99.8% (inactive) |
| COc1ccccc1N1CCN(C(=O)c2cc(-c3cccs3)on2)CC1 | 107% (inactive) |
| Cc1ccccc1CS(=O)(=O)Cc1ccc(C(=O)N2CCOCC2)o1 | 91.3% (inactive) |
| CCOc1cc(C)nc(NCCc2ccc(OC)c(OC)c2)n1 | 90.1% (inactive) |
| COc1ccc(OC)c(NC(=O)NCc2ccc(F)cc2)c1 | 99.7% (inactive) |
| O=C1c2ccccc2C(=O)N1CCc1csc(-c2ccc(F)cc2)n1 | 101% (inactive) |
| COc1ccc(Oc2nc(C)cc(C)c2C#N)cc1 | 99.7% (inactive) |
| Cc1cc(-c2cc(-c3ccc(Cl)cc3)nc(N)c2C#N)co1 | 103% (inactive) |
| O=[N+]([O-])c1cc(/C=N\Nc2nccs2)ccc1O | 108% (inactive) |
| CC(OC(=O)c1cccs1)C(=O)NCc1ccco1 (stereo not drawn) | 99% (inactive) |
| CCc1nc(SCC(=O)Nc2ccc(C(=O)O)cc2)n[nH]1 | 96% (inactive) |
| CCc1cccc(NC(=O)Cn2ncn3c(cc4ccccc43)c2=O)c1 | 96.6% (inactive) |
| COCCNC(=O)COc1ccc(Br)cc1Cl | 88.5% (inactive) |
| CSc1cccc(NC(=O)CN(c2cc(C)ccc2C)S(C)(=O)=O)c1 | 96.9% (inactive) |
| Cn1c(CN2CCOCC2)nc2cc(NC(=O)c3ccc(F)cc3)ccc21 | 94.2% (inactive) |
| N#Cc1nc(-c2ccco2)oc1N1CCN(c2ccccc2)CC1 | 96.4% (inactive) |
| CCC(C)(C)n1nnnc1C(c1cc2cc(C)ccc2[nH]c1=O)N1CCCc2ccccc21 (stereo not drawn) | 105% (inactive) |
| O=C(OCc1ccc(Cl)cc1)c1cnccn1 | 94% (inactive) |

| Structure (SMILES) | viability |
| --- | --- |
| O=C(CSc1nccn1Cc1ccccc1)Nc1nccs1 | 95.5% (inactive) |
| Cc1ccc(NC(=O)CCC(=O)NNC(=O)COc2cccc3ccccc23)c(C)c1 | 95.2% (inactive) |
| CS(=O)(=O)N(CC(=O)NCc1ccc2c(c1)OCO2)Cc1ccccc1 | 96.3% (inactive) |
| O=C(O)Cc1ccc(C(=O)c2ccccc2)s1 | 96.4% (inactive) |
| Oc1ccc(/C=N/NC2=NCCCCC2)c(O)c1 | 101% (inactive) |
| Cc1ccc(C)n1Cc1ccc(C(=O)O)cc1 | 88.8% (inactive) |
| CC(=O)C1CCN(Cc2ccccc2)CC1 | 97.3% (inactive) |
| Cn1cccc1C(=O)NC(=O)COC(=O)CC12CC3CC(CC(Br)(C3)C1)C2 | 97% (inactive) |
| O=C(COC(=O)c1cc(-c2ccco2)nc2ccccc12)NCc1ccc2c(c1)OCO2 | 101% (inactive) |
| Cc1nc(C(=O)N(C)C)nn1-c1cc(Cl)cc(Cl)c1 | 97.7% (inactive) |
| CCOC(=O)c1ccc(-n2ncc(C(=O)OCC)c2N)cc1 | 92.9% (inactive) |
| Cc1ccc(S(=O)(=O)N2CCC(C(=O)Nc3nnc(-c4ccco4)s3)CC2)cc1 | 102% (inactive) |
| CCN(CC)c1ccc(/C=N/n2c(C)cc(C)cc2=O)cc1 | 92.2% (inactive) |
| CCOc1ccc(Br)cc1/C=N/O | 98.1% (inactive) |
| CCOc1ccc(N(CC(=O)NC2CCCCC2)S(=O)(=O)c2c(C)noc2C)cc1 | 94.7% (inactive) |
| Cc1onc(-c2ccccc2)c1C(=O)N1CCCc2ccccc21 | 93.6% (inactive) |
| C=CCn1c(SCC(=O)c2cc(C)n(C(C)COC)c2C)nc2sc(C)c(C)c2c1=O (stereo not drawn) | 97.2% (inactive) |
| CCOC(=O)c1ccc(NS(=O)(=O)c2ccc3c(c2)oc(=O)n3C)cc1 | 99.5% (inactive) |
| Cc1nnc(-c2cnn(-c3ccccc3)c2N)n1Cc1cccc(C(F)(F)F)c1 | 88.8% (inactive) |
| C/C(=C1\SC(N2CCOCC2)=NC1=O)c1ccccc1 | 101% (inactive) |
| Cc1noc(C)c1C(=O)N1CCN(c2ncccn2)CC1 | 109% (inactive) |
| COc1ccc(NS(=O)(=O)c2cccc(Cl)c2Cl)cc1S(=O)(=O)N1CCCCC1 | 86.5% (inactive) |
| CCC(=O)N1CCN(c2ccccc2NC(=O)c2cccc(C)c2)CC1 | 107% (inactive) |

| Structure (SMILES) | viability |
| --- | --- |
| O=C(NCc1ccc(Cl)cc1)c1ccccc1Oc1ccccc1 | 102% (inactive) |
| COC(=O)c1cccc(NC(=O)c2cccc(OC)c2)c1 | 83% (inactive) |
| CCC(=O)NNc1ncnc2ccccc12 | 94.4% (inactive) |
| COc1cc2c(cc1NC(=O)COC(=O)Cn1cnc3ccccc31)oc1ccccc12 | 88.4% (inactive) |
| CCOC(=O)N1CCC(Nc2c(-c3ccc(C)cc3)c(=O)c2=O)CC1 | 98.5% (inactive) |
| Cc1cccc(CCNC(=O)CCc2nc(-c3ccccc3F)no2)c1 | 95.3% (inactive) |
| O=C(N/N=C/C=C\c1ccco1)c1cccnc1 | 97.5% (inactive) |
| Cc1cc(C)nc(N(C#N)CN2C(=O)c3ccccc3S2(=O)=O)n1 | 105% (inactive) |
| COc1ccc(OC)c(-c2cc(C(=O)NCc3cccs3)no2)c1 | 103% (inactive) |
| COC(=O)CSc1nnc(CNC(=O)c2cccs2)n1-c1cc(OC)ccc1OC | 94.3% (inactive) |
| c1ccc2c(c1)ccc1nnc(SCc3ccc4c(c3)OCO4)n12 | 94.7% (inactive) |
| CCOC(=O)NC1(NC2CCCCC2)Oc2ccccc2O1 | 106% (inactive) |
| CC(C)(C)NC(=O)C1N(c2cccnc2)C(=O)C2C(C(=O)Nc3ccccc3F)C3(C)C=CC21O3 (stereo not drawn) | 99.9% (inactive) |
| O=S(=O)(c1ccc(Cl)s1)N1CCN(Cc2ccccc2)CC1 | 93.6% (inactive) |
| O=C(CN1CCN(S(=O)(=O)c2ccc(Cl)cc2)CC1)Nc1ccc2c(c1)OCCO2 | 87.7% (inactive) |
| CCC(C)(C)C1CCc2c(sc(NC(=O)c3ccoc3C)c2C(N)=O)C1 (stereo not drawn) | 93.7% (inactive) |
| O=C(CSc1nnc(-c2cccnc2)n1Cc1ccco1)c1ccc(Br)cc1 | 99.4% (inactive) |
| Cc1c(C(=O)Nc2ccc(Cl)cc2)c2ccccn2c1CCc1ccncc1 | 105% (inactive) |
| O=C(O)CCC(=O)NNC(=O)CCC(=O)NCc1ccccc1 | 112% (inactive) |
| C/C(=C/C(=O)NCc1ccccc1)C(=O)O | 97.7% (inactive) |
| Cc1cc(F)ccc1S(=O)(=O)Nc1ccccc1C(=O)Nc1ccc2[nH]c(=O)[nH]c2c1 | 94.2% (inactive) |
| COC(=O)c1ccccc1NC(=O)C1CCCC1 | 95.7% (inactive) |
| Cc1ccc(Cc2cnc(NC(=O)/C(C#N)=C/c3ccc(-c4ccc([N+](=O)[O-])cc4)o3)s2)cc1 | 99.2% (inactive) |

| Structure (SMILES) | viability |
| --- | --- |
| COc1ccc(NC(=O)/C(C#N)=C\c2cc(C)n(-c3ccc(Oc4ccc([N+](=O)[O-])cn4)cc3)c2C)cc1 | 101% (inactive) |
| O=C(NCc1ccc(F)cc1)c1c(O)c2cccc3c2n(c1=O)CCC3 | 90.8% (inactive) |
| CCSC1=C(C#N)C(c2cccs2)C(C(=O)OC)=C(C)N1 (stereo not drawn) | 96% (inactive) |
| CCOC(=O)c1c(O)c2ccccc2n(-c2ccccc2)c1=O | 92.8% (inactive) |
| CCn1c(=O)c(C(=O)NCc2ccccn2)c(O)c2ccccc21 | 97.1% (inactive) |
| Cc1ccc2cc3c(NC(=O)c4cccnc4)nn(C)c3nc2c1 | 94% (inactive) |
| CN(C)C(CNC(=O)c1cccnc1Sc1ccccc1)c1ccco1 (stereo not drawn) | 96.5% (inactive) |
| O=C(c1cnn2c(C(F)F)cc(C3CC3)nc12)N1CCc2ccccc2C1 | 94.5% (inactive) |
| O=C(NC1CCCC1)c1ccc(CNc2c(N3CCOCC3)c(=O)c2=O)cc1 | 101% (inactive) |
| CN(C)[C@H]1N(C(=O)c2ccc(Br)cc2)N=C2c3ccccc3S(=O)(=O)N21 | 94.4% (inactive) |
| Cc1cc(C(=O)CN2C(=O)c3ccccc3S2(=O)=O)c(C)n1CC1CCCO1 (stereo not drawn) | 106% (inactive) |
| Cc1c(NS(=O)(=O)c2cccc(C(=O)NCc3ccncc3)c2)c(=O)n(-c2ccccc2)n1C | 98.7% (inactive) |
| O=C(CCCc1ccccc1)N1CCN(c2ccc([N+](=O)[O-])cc2)CC1 | 95.2% (inactive) |
| Cc1ccc(-c2nc3s/c(=C\c4ccco4)c(=O)n3n2)cc1 | 98.8% (inactive) |
| O=C(NCC1CCCO1)c1cc(-c2ccco2)nc2ccccc12 (stereo not drawn) | 101% (inactive) |
| CCCC(=O)Nc1cccc(-c2nc3ccccc3o2)c1 | 93.2% (inactive) |
| CCn1c(SCC(=O)n2nc(C)cc2C)nnc1-c1ccc2c(c1)OCO2 | 95.5% (inactive) |
| Cc1c(/C=N\NC(=O)c2csc3ccccc23)cnn1C | 107% (inactive) |
| CN(CCOCCOc1ccc2ccccc2c1)Cc1ccccc1 | 80.2% (inactive) |
| Cc1cc(NC(=O)c2cncc(Br)c2)no1 | 94.7% (inactive) |
| O=C(O)c1cc(-c2ccc(N3CCOCC3)cc2)nn1-c1ccc(F)cc1F | 98.9% (inactive) |
